The record followed here is the supplement of paper PMC11417369.

± gives the standard deviation of the averaged measurements. In all, about 25,000 sequences were measured (“ln(normalized median fluorescence intensity)”: median about 7.9, highest 2% from about 11 on). This is one part of a sample in which the highest values are shown more often than they occur.

This test concerns PfAP2-I AP2 domain 3 (GST-tagged). The test is described as follows: gcPBM binding intensity (ln(normalized median fluorescence intensity)); higher = stronger DNA binding. The essentials:
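Each value is the highest Masliner-normalised natural-log median intensity across replicate spots of either orientation of a probe. The probes were primer-extended double-stranded 36-bp intergenic genomic sequences on an Agilent 4 × 180k array, alongside negative controls, exposed for 1 h to GST-tagged P. falciparum DNA-binding domains expressed in E. coli. Bound protein was picked up with Alexa488 anti-GST antibody and scanned at 488 nm.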
For “CATTATCATGTTTTTTGTACTCATAATAAAAAGCAG [XGTACX_site2056]”, the “gcPBM binding intensity (ln)” value stood at 8.03 ± 0.21.
As for “AATCATAAACATTATGCACACAAAAATAAAAAAAAA [CACACA_site8289]”, the “gcPBM binding intensity (ln)” value came to 9.81 ± 0.11.
For the sequence “AATAAGTAACAAAATACACACATATAGGTAATTATA [CACACA_site6949]”, the “gcPBM binding intensity (ln)” value amounted to 7.62 ± 0.59.
As for “CACATATATATGTGTGCATGTTGTATTATATATTTA [TGCATGCA_site632]”, the “gcPBM binding intensity (ln)” value was determined as 8.69 ± 0.46.
As for “AAATTTGGCAAACACACACACACACCCACAGAGACA [CACACA_site4490]”, the “gcPBM binding intensity (ln)” value is 8.305 ± 0.021.
Turning to ATTTATAATATTCAAGTGCATATATATTTTTTACTT, the “gcPBM binding intensity (ln)” value is 9.57 ± 0.14.
As for TGATATAAAATTAAAGTGCAAAAAAAAAATAAAAAA, the “gcPBM binding intensity (ln)” value worked out at 10.06 ± 0.078.
For “AATAATATTTATTTTTGTACATATGTGCATTATAAA [XGTACX_site3682]”, the “gcPBM binding intensity (ln)” value was found to be 11 ± 0.98.
Consider “TATATATATTCTTTAAAACACACGTAAAGAAGAATT [CACACA_site2718]”, for which the “gcPBM binding intensity (ln)” value came to 7.94 ± 0.62.
For “TAAAAAATAAAATACACACACATATATATATATATA [CACACA_site1323]”, the “gcPBM binding intensity (ln)” value was 9.33 ± 0.2.
“ATATGTGTGTGTATTTGTACCCAATTTTTATATATA [XGTACX_site4948]”: the “gcPBM binding intensity (ln)” value came to 8.29 ± 0.43.
As to “ATATATATATATTTCGCACACATAATCTTATTAAAT [CACACA_site2579]”, the “gcPBM binding intensity (ln)” value is 9.22 ± 0.31.
In the case of TTACAATAAATTATAGTGCAATATTTTATTTAATAT it was 10.6 ± 0.36; in that of “GTTGAAAAAAAAAATGCACACGCATACATATAATAT [CACACA_site8117]”, 8.71 ± 0.29; in that of “AAAATTTAATATAATGCACACATAAAAAAAAAAAAT [CACACA_site8425]”, 11.1 ± 1.
Consider “TATATTTATGTATATGTGCACATAAATTTAAGAATG [GTGCAC_site9512]”, for which the “gcPBM binding intensity (ln)” value was 9.68 ± 0.19.
Regarding TATATATATATATATGTGCACATATATATGATATTA, the “gcPBM binding intensity (ln)” value was 9.79 ± 0.28.
In the case of AATTTTCCATAGATTGTGCACAAATTTTTATTTTGT it was 10.9 ± 0.2; in that of “AAAAAAAAAATTTTCGTGCACATAAGAAAATTTAAA [GTGCAC_site9788]”, 10.3 ± 0.16.
On to “TACTGCCTTCCATACCCACACACTTCCCATATATTT [CACACA_site2705]”, for which the “gcPBM binding intensity (ln)” value stood at 8.44 ± 0.69.
For the sequence “AAAATTTCTTTTTTTTGTACATATATAATAATATAT [XGTACX_site7107]”, the “gcPBM binding intensity (ln)” value was 7.82 ± 0.39.
Under “ACTTAGGAAATAAAACGTACATTAAATATATACATA [XGTACX_site2990]” stands 7.84 ± 0.35.
“ATGTAGAAGTAATGCACACATATGTATATATATATA [CACACA_site2494]”: the “gcPBM binding intensity (ln)” value turned out to be 10.9 ± 0.63.
Regarding “TATTTTTTTTTATTTTTTTTTATTTTGTTTTTTTAT [TGCATGCA_negctrl_site315]”, the “gcPBM binding intensity (ln)” value was 7.32 ± 0.52.
For the sequence “TATTATTATTGTTGATGTACATTTAATATAATATAT [XGTACX_site4482]”, the “gcPBM binding intensity (ln)” value turned out to be 7.7 ± 0.38.
As to ATGATATGCAATTTAGTGCATAACAAAATTGGTATA, the “gcPBM binding intensity (ln)” value is 10.9 ± 0.49.
In the case of “GATAAAATCACTGGTGCATGTAGATATATAATATTA [TGCATGCA_site589]”, the “gcPBM binding intensity (ln)” value came out at 9.12 ± 0.085.
For the sequence ATATATATCTTTTGTGTGCACATATATATAATATAT, the “gcPBM binding intensity (ln)” value amounted to 9.79 ± 0.22.
Regarding TATTTTTTTTGTTAGGTGCATTTACATTTATTTTTA, the “gcPBM binding intensity (ln)” value worked out at 10.8 ± 0.61.
For the sequence “GATAGATAATATTTTAGTACATAAACAATTAAATAT [XGTACX_site4125]”, the “gcPBM binding intensity (ln)” value worked out at 7.91 ± 0.44.
In the case of “AATGGGTTACACATATGTACATAAAATATAAAAAAT [XGTACX_site3440]” it was 8.06 ± 0.73; in that of “ATATTTTTTACTATTACACACAAGGGATTATTATTT [CACACA_site3915]”, 7.99 ± 0.69.
Under “ACCCATTTGATAATAATGCACACCACATATATTTAT [CACACA_site3061]” stands 11 ± 0.63; under “AATATTGCACCATTTTGTACATAATATATTCAAATA [XGTACX_site475]”, 11.7 ± 0.74.
For the sequence “TTTTTATTTTTTGTCTGTACATATATAAATTTATTA [XGTACX_site1525]”, the “gcPBM binding intensity (ln)” value is 7.88 ± 0.47.
“AGACAAAATGTTTGAAGTACTTTTTATCAAATTAAA [XGTACX_site8885]”: the “gcPBM binding intensity (ln)” value was 7.66 ± 0.2.
For the sequence “AAATATAATATATGCACACATACATACAGATATATA [CACACA_site4235]”, the “gcPBM binding intensity (ln)” value is 9.22.
In the case of “AATTAATAAGAAAGGTGTACAGAAAAAAAAAAATAT [XGTACX_site2106]”, the “gcPBM binding intensity (ln)” value worked out at 8.46 ± 0.43.
In the case of “ATATATATATAGTGCACACATATAAAATATATATAA [CACACA_site2745]” it was 11.29 ± 0.078; in that of “TAAATCAAAATAATTTAACACACAATTTTAATACTG [CACACA_site8744]”, 7.34 ± 0.54; in that of ATATATATATATTTCGTGCACTGATAATATTATTTT, 11.2 ± 0.35.
With “AATACATGAATATGTAGTACAGAAAAAAAAAATATA [XGTACX_site1945]”, the “gcPBM binding intensity (ln)” value amounted to 7.89 ± 0.6.
As for “AAATATAATATATGCACACATACATACATATATATA [CACACA_site104]”, the “gcPBM binding intensity (ln)” value was found to be 9.41 ± 0.3.
“TATATATTCATGTGTACACACAAAAAAAAATAAAGT [CACACA_site2207]”: the “gcPBM binding intensity (ln)” value came out at 8.41 ± 0.65.
As to “TATAGTTTTGAAAACAAACACACAAAAAAAAAAAAA [CACACA_site1691]”, the “gcPBM binding intensity (ln)” value was 8.07 ± 0.7.
With TTTTCTTGGTTCAGTGTGCACTTATATATATATATA, the “gcPBM binding intensity (ln)” value is 10.3 ± 0.2.
For the sequence “CATATAAATATTTGTGCACACAATTATTAATAATTA [CACACA_site3884]”, the “gcPBM binding intensity (ln)” value was determined as 11.3 ± 0.23.
Consider “TAAAATATTTCAAAGGTGCAATGATAATTTAAGACG [GTGCAC_site9609]”, for which the “gcPBM binding intensity (ln)” value came out at 10.6 ± 0.54.
On to “ACAAGTTTTTTTTTATCACACACAAAAAAAAAAATA [CACACA_site8377]”, for which the “gcPBM binding intensity (ln)” value turned out to be 7.9 ± 0.44.
